The source made the active and inactive calls.

The subject of experiment [1] is Plasmodium falciparum Sir2 (PF13_0152, Sir2A). The experiment can be described thus: Plasmodium falciparum Sir2A binding compounds – biochemical, small-molecule microarray, 635 nm fluorescence, primary screen (AID 1098).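 Further: score merges spot fluorescence intensity with its signal-to-noise ratio.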 Particulars: fluorescence 635 nm, higher = more signal.
Experiment [2] is described as follows: probe aDKK1 binding to arrayed compounds – biochemical, biotinylated probe, 635/667 nm fluorescence, primary screen (AID 1099).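 Further: score merges 667nm spot fluorescence with signal to noise across triplicate slides.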 Particulars: small-molecule microarray, higher = more signal.
Experiment [3] is described as follows: probe aCHRDL2 binding to arrayed compounds – biochemical, biotinylated probe, 635/667 nm fluorescence, primary screen (AID 1100). Particulars: small-molecule microarray, higher = more signal.
Experiment [4] in a line: change in splice reporter luminescence, either direction, cell-based, HEK293, spliceosome inhibition project, primary screen (AID 1101).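 Further: HEK293 cells carrying a splicing-competent luciferase reporter gene; test concentration not given here.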 Particulars: HEK293 splicing luciferase reporter, 24 h, higher = more signal, called active from +8 up or from −8 down. (In general: Reporter assays use an easily measured gene product as a stand-in for the process of interest.)
Experiment [5] deals with Fibroblast growth factor 10 (Homo sapiens) (UniProt O15520). The experiment can be described thus: compounds binding fibroblast growth factor 10 – biochemical, small-molecule microarray, 635 nm fluorescence, primary screen (AID 1102). Particulars: FGF10 binding, fluorescence 635 nm, higher = more signal.
Experiment [6] deals with glycogen synthase kinase-3 (GSK3A per assay name; protocol says GSK3B). The experiment can be described thus: compounds binding glycogen synthase kinase-3 – biochemical, small-molecule microarray, 635 nm fluorescence, GSK3A, primary screen (AID 1103). Further: the record names both GSK3A and GSK3B. Particulars: fluorescence 635 nm, higher = more signal.
The target of experiment [7] is Epidermal growth factor receptor (Homo sapiens) (UniProt P00533). Put plainly: compounds binding epidermal growth factor receptor – biochemical, small-molecule microarray, 635 nm fluorescence, primary screen (AID 1104).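 Further: score merges 667 nm emission intensity with spot signal to noise over triplicate slides.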 Particulars: EGFR binding, higher = more signal.
Experiment [8] addresses Follistatin-related protein 3 (Homo sapiens) (UniProt O95633). Put plainly: compounds binding follistatin-related protein 3 – biochemical, small-molecule microarray, 635 nm fluorescence, primary screen (AID 1105).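 Further: score merges emission near 667 nm and signal to noise per printed spot across three slides.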 Particulars: FSTL3 binding, higher = more signal.
For experiment [9], the target named is Dickkopf-related protein 1 (Homo sapiens) (UniProt O94907). Put plainly: small molecules binding DKK1 protein – biochemical, small-molecule microarray, 635 nm fluorescence scan, primary screen (AID 1106).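 Further: score merges emission near 667 nm with signal to noise over three replicate slides.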 Particulars: higher = more signal.
The subject of experiment [10] is Inhibin beta A chain (activin A). The experiment can be described thus: small molecules binding activin A – biochemical, small-molecule microarray, 635 nm fluorescence scan, primary screen (AID 1107).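 Further: mouse activin A protein probed at 4.33 µg/mL on printed slides; score merges bound-protein fluorescence near 667 nm with spot signal-to-noise.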 Particulars: INHBA, higher = more signal.
The test system of experiment [11] is Human papillomavirus type 1a protein E7 (residues 44-93). The experiment can be described thus: small molecules binding HPV E7 44-93 – biochemical, small-molecule microarray, residues 44-93, 635 nm fluorescence, primary screen (AID 1108).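 Further: E7 fragment applied at 1 µg/mL in TBST for 1 h at 4 C; score combines spot fluorescence with its signal to noise ratio.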 Particulars: fluorescence 635 nm, higher = more signal.
The nature of experiment [12]: hepatitis C replication reporter changes, two-sided – Huh7 cells, luciferase reporter, HCV replication inhibitor project, primary screen (AID 1109).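 Further: huh7 hepatoma cells harbouring a luciferase neomycin HCV replicon reporter; luciferase luminescence as measure of HCV replicon replication; test concentration not given here.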 Particulars: Huh7 HCV replicon luciferase reporter, 48 h; higher = more signal.
In experiment [13] the target is Left-right determination factor 2 (Homo sapiens) (UniProt O00292). Put plainly: small molecules binding LEFTY2 protein – biochemical, small-molecule microarray, 635 nm fluorescence scan, primary screen (AID 1110). Particulars: higher = more signal.
Experiment [14] has as its target Calmodulin-1 (Homo sapiens) (UniProt P0DP23). The experiment can be described thus: small molecules binding calmodulin-1 with EGTA – biochemical, small-molecule microarray, Cy5-labelled CALM1, profiling panel (AID 1111).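 Further: labelled calmodulin applied in Tris saline Tween buffer holding calcium plus EGTA and DTT.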 Particulars: Cy5-CALM1 binding fluorescence, higher = more signal.
For experiment [15] the target is unchanged. Put plainly: small molecules binding Ca-loaded calmodulin-1 – biochemical, small-molecule microarray, Cy5-labelled CALM1, plus calcium, artefact control for SMM control-protein annotation, profiling panel (AID 1112).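 Further: score merges spot fluorescence with signal to noise from triplicate slides.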 Particulars: Cy5-CALM1 binding fluorescence, higher = more signal.
Experiment [16] is described as follows: probe aWnt5a binding to arrayed compounds – biochemical, biotinylated probe, 635/667 nm fluorescence, primary screen (AID 1113).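 Further: score merges 667 nm fluorescence intensity with signal-to-noise per printed feature.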 Particulars: small-molecule microarray, higher = more signal.
Experiment [17] is described as follows: probe aShh binding to arrayed compounds – biochemical, biotinylated probe, 635/667 nm fluorescence, primary screen (AID 1114).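 Further: probe is biotin-labelled aShh protein from a stem cell growth factor screen; measures binding of labelled protein to compounds printed on the slide; score merges feature fluorescence at 667 nm with signal-to-noise.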 Particulars: small-molecule microarray, higher = more signal.
Experiment [18] can be described thus: probe aNog binding to arrayed compounds – biochemical, biotinylated probe, 635/667 nm fluorescence, primary screen (AID 1115).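 Further: probe is biotinylated aNog protein used at 0.15 µg/mL for 1 h at 4 C; z-score combines 667 nm fluorescence of each spot with its signal to noise.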 Particulars: small-molecule microarray, higher = more signal.
Experiment [19] deals with Torsin-1A-interacting protein 1 (Homo sapiens) (UniProt Q5JTV8). Put plainly: compound microarray binding of lysate hLAP1 – cell lysate, small-molecule microarray, COS7 lysate, 635/667 nm fluorescence, primary screen (AID 1116). Particulars: 635 nm fluorescence, higher = more signal.
Experiment [20] has as its target Alpha-bungarotoxin (Bungarus multicinctus) (UniProt P60615). Put plainly: compounds binding labelled alpha-BTX control protein – biochemical, small-molecule microarray, Alexa647 label, 635/667 nm fluorescence, artefact control for SMM control protein annotation, profiling panel (AID 1117). Particulars: alpha-BTX-A647 binding fluorescence, higher = more signal.

Dickkopf-related protein 1 (Homo sapiens), sequence (O94907 whole entry, looked up): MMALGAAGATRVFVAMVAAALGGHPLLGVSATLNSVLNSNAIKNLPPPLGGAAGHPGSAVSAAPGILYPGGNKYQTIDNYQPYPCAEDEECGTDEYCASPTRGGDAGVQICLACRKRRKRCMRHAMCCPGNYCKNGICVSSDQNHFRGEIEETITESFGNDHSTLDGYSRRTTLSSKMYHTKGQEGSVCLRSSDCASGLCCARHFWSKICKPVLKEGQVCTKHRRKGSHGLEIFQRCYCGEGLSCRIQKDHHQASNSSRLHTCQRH
Torsin-1A-interacting protein 1 (Homo sapiens), sequence (Q5JTV8 whole entry, looked up): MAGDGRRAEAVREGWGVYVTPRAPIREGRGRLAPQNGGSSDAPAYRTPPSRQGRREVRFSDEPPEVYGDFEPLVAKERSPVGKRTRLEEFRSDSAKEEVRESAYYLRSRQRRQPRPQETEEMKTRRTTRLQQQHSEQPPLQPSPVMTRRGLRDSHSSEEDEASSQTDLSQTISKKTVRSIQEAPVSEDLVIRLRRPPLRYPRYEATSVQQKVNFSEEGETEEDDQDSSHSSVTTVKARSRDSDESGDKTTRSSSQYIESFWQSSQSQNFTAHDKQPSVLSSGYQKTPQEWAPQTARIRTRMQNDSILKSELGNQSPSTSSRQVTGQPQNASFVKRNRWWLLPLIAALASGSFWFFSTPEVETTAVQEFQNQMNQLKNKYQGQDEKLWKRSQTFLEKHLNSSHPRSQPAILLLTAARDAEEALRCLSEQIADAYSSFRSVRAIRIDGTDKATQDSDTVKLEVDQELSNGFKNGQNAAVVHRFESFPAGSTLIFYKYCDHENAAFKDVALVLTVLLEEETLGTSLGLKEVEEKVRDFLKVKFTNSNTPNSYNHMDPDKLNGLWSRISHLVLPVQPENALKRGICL
Epidermal growth factor receptor (Homo sapiens), sequence (P00533 whole entry, looked up): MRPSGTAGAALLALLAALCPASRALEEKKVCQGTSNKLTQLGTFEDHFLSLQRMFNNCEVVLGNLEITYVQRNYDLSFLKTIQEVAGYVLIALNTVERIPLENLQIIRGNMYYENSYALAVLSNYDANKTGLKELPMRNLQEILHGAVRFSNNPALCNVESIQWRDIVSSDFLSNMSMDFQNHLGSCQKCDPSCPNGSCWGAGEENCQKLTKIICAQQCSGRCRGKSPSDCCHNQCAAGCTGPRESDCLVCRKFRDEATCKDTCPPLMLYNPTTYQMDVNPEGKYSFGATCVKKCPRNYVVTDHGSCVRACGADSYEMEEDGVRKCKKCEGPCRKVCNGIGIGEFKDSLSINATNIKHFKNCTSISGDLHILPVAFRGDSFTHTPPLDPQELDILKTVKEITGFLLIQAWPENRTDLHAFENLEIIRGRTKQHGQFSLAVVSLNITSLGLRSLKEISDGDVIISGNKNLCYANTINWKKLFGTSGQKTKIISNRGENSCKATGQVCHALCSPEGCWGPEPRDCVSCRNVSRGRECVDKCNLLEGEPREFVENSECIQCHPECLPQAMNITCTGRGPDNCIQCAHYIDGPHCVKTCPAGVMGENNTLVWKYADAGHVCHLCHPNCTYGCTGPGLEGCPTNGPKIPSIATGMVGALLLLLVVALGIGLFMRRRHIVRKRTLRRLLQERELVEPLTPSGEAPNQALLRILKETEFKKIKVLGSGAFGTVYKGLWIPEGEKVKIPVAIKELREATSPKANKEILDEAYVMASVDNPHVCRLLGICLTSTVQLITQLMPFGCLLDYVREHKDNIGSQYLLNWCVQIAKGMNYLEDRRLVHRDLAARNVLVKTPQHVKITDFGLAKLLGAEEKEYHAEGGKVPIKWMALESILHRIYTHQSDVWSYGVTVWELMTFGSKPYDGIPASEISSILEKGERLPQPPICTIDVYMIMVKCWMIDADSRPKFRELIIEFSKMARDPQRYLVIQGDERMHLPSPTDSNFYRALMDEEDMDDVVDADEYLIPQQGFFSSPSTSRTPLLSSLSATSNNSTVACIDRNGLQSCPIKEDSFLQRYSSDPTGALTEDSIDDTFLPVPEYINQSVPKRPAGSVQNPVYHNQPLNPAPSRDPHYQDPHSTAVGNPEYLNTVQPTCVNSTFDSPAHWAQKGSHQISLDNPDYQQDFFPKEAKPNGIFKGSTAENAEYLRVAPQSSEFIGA
Follistatin-related protein 3 (Homo sapiens), sequence (O95633 whole entry, looked up): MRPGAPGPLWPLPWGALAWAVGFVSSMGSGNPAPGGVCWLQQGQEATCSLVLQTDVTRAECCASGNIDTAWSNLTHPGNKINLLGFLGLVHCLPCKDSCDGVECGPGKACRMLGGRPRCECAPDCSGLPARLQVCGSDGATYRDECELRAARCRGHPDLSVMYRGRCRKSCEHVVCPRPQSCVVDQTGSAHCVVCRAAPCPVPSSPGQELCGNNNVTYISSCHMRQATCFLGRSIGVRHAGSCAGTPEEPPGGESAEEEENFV
Fibroblast growth factor 10 (Homo sapiens), sequence (O15520 whole entry, looked up): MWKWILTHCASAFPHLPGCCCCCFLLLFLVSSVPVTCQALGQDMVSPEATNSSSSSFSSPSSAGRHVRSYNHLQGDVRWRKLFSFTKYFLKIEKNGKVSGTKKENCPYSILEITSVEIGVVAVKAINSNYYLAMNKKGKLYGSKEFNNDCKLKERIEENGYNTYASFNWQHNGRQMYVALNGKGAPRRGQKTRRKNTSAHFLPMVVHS
Alpha-bungarotoxin (Bungarus multicinctus), sequence (P60615 whole entry, looked up): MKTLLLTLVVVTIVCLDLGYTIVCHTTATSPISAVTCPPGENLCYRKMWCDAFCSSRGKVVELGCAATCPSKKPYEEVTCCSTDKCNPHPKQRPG
Left-right determination factor 2 (Homo sapiens), sequence (O00292 whole entry, looked up): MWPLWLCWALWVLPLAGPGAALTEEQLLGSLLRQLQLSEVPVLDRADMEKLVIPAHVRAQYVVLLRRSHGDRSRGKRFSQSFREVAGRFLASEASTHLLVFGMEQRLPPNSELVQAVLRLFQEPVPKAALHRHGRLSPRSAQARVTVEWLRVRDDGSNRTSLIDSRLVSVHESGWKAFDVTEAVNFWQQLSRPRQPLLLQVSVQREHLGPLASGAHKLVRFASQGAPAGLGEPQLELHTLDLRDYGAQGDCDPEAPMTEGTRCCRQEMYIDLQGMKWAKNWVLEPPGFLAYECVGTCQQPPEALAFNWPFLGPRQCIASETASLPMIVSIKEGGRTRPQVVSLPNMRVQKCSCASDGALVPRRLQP

Regarding `COc1cccc([C@H]2Oc3ccc(OC)cc3C(=NOC(C)CN3CCCc4nc(C)c(C)cc43)[C@@H]2O)c1` (stereo not given in full), the composite z-score in [1] is -0.403; in experiment [2] it was -0.207; in [3], -0.335; in [5] it was 0.474; in [6], 0.827; in experiment [7] it was 0.746. The composite z-score in experiment [8] was 0.0288; in experiment [9], 0.492; in experiment [10], -0.109; in experiment [11], -0.508; in experiment [13], 0.37; in experiment [14] it was -0.789. Besides, the composite z-score was -0.582 in [15]; -0.0286 in [16]; 0.151 in experiment [17]; -0.135 in experiment [18]; 0.74 in experiment [19]; -0.618 in experiment [20]. The figures for the z-score in experiment [4] and in experiment [12] were -0.467 (inactive) and -1.12, respectively.

As to `COc1ccc(COC(=O)NN=C2C[C@@H](O)[C@@H](O)[C@@H]3[C@@H]4C(=O)N(Cc5ccc6c(c5)OCO6)C(=O)[C@@H]4CC[C@@H]23)cc1`, the composite z-score in [1] was -0.454; in experiment [2], 0.911; in experiment [3], 1.39; in [5] it was -0.0715; in experiment [6] it was -0.52; in [7], -0.451. Moreover, the composite z-score in experiment [8] is -0.226; in [9], -0.539; in experiment [10], 0.556; in experiment [11] it was -0.743; in experiment [13] it was -0.218; in experiment [14], -0.389. Further, the composite z-score in experiment [15] was -0.252; in experiment [16], -0.0465; in experiment [17], 0.255; in [18], 0.175; in [19] it was 0.508; in experiment [20], 0.452. Also, the z-score is -1.36 (inactive) in [4] and -0.404 in experiment [12].

Turning to `C=CCNC(=O)[C@H]1[C@@H]2C(=O)O[C@@H](c3ccccc3)[C@@H](c3ccccc3)N2[C@@H](c2ccc(O)cc2)[C@]12C(=O)N(C(=O)OCCOC)c1ccc(C#CC3=CCCCC3)cc12`, the composite z-score in experiment [1] is 1.79; in experiment [2], 0.298; in [3] it was 0.263; in experiment [5] it was 0.966; in [6], 1.32; in experiment [7] it was 0.205. In addition, the composite z-score is 0.969 in experiment [8]; 0.23 in experiment [9]; 1.34 in experiment [10]; 1.04 in experiment [11]; 0.879 in [13]; 1.64 in [14]. Also, the composite z-score is 0.566 in [15]; 0.523 in experiment [16]; 1.92 in [17]; 2.64 in experiment [18]; 2.09 in experiment [19]; 1.79 in experiment [20]. Also, the z-score is -0.75 (inactive) in experiment [4] and -0.812 in [12].

Regarding `COCCOC(=O)N1C(=O)[C@@]2(c3cc(C#CC4(O)CCCCCC4)ccc31)[C@H](c1ccc(OCCO)cc1)N1[C@H](c3ccccc3)[C@H](c3ccccc3)OC(=O)[C@H]1[C@@H]2C(=O)NC[C@H](O)c1ccccc1`, the composite z-score was determined as 0.933 in experiment [1]; 0.0678 in experiment [2]; 0.389 in experiment [3]; 1.18 in experiment [5]; 1.29 in experiment [6]; 0.258 in experiment [7]. The composite z-score in experiment [8] was 0.432; in experiment [9], 0.208; in [10], 0.527; in experiment [11], 1.44; in experiment [13], 0.358; in experiment [14], 1.28. Besides, the composite z-score in [15] was 0.311; in experiment [16] it was 0.0079; in experiment [17], -0.0289; in [18], 0.385; in experiment [19], 1.26; in [20], 2.17. Further, the z-score in experiment [4] was -0.268 (inactive); in experiment [12], -2.32.

`COCCOC(=O)N1C(=O)[C@@]2(c3cc(C#Cc4ccc(OC)cc4)ccc31)[C@H](c1ccc(O)cc1)N1[C@H](c3ccccc3)[C@H](c3ccccc3)OC(=O)[C@H]1[C@@H]2C(N)=O`: the composite z-score is 1.49 in experiment [1]; -0.0422 in experiment [2]; -0.21 in experiment [3]; 1.1 in experiment [5]; 1.25 in experiment [6]; 0.655 in [7]. Besides, the composite z-score came to 1.4 in [8]; 0.56 in experiment [9]; 0.213 in experiment [10]; 1.44 in [11]; 0.599 in [13]; 1.06 in experiment [14]. For the same compound, the composite z-score in experiment [15] was -0.139; in experiment [16] it was 0.0045; in [17] it was 0.149; in experiment [18] it was -0.694; in [19], 0.743; in experiment [20] it was 1.16. Besides, the z-score in experiment [4] is -1.95 (inactive); in [12], -2.02.

Regarding `CC(C)C[C@@H]1NC(=O)[C@H]2C[C@@H](C(=O)NCCCCCCN(C)C)[C@@H](c3cccc(OCCO)c3)N2C1=O`, the composite z-score in [1] turned out to be 1.5; in experiment [2], 0.346; in experiment [3], 0.124; in [5] it was 1.01; in [6], 1.21; in experiment [7] it was 0.317. For the same compound, the composite z-score was 1.35 in experiment [8]; 1.74 in experiment [9]; 1.1 in experiment [10]; 1.24 in experiment [11]; 1.38 in [13]; -2.44 in experiment [14]. The composite z-score in experiment [15] is -1.26; in [16] it was -0.0792; in experiment [17] it was 0.108; in experiment [18], -0.216; in experiment [19], 2.04; in [20], 1.61. Further, the values for the z-score in [4] and in [12] were -0.152 (inactive) and 0.35, respectively.

These data come from PubChem BioAssay.
